In all, about 5,500 compounds went through this assay and about 2,000 (36%) were called active. Not shown: some 18% with an inconclusive outcome. Rule as the data show it: active = normalized growth mostly below about 0.91 (no sharp cut-off); inconclusive = no clear call, values can overlap the other calls; inactive = mostly above about 0.92. The list shows a part of the results.
Assay: chemical genetic growth profiling, strain panel (AID 1159580);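 also: tested at 20 µM; growth read once vehicle control cultures reached saturation at 30 °C; 1 = growth at the plate median or of vehicle wells; lower values mean less growth of the strain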
Details: S. cerevisiae deletion strains, growth OD

Measured: normalized growth

O=C(NOC(=O)c1ccccc1)c1ccccc1
active: locus YAR019C, strain CDC15, hits give low values 0.0906 | locus YBL105C, strain PKC1, hits give low values 0.0874 | locus YBR135W, strain CKS1, hits give low values 0.0902 | locus YBR136W, strain MEC1, hits give low values 0.0871 | locus YBR160W, strain CDC28, hits give low values 0.091 | locus YDL017W, strain CDC7, hits give low values 0.0875 | locus YDL028C, strain MPS1, hits give low values 0.0868 | locus YDL101C, strain DUN1, hits give low values 0.102 | locus YDL108W, strain KIN28, hits give low values 0.0859 | locus YDL132W, strain cdc53, hits give low values 0.0913 | locus YDL214C, strain PRR2, hits give low values 0.0898 | locus YDR052C, strain DBF4, hits give low values 0.0867 | locus YDR054C, strain cdc34, hits give low values 0.0943 | locus YDR226W, strain ADK1, hits give low values 0.0848 | locus YDR477W, strain SNF1, hits give low values 0.0987 | locus YER123W, strain YCK3, hits give low values 0.0956 | locus YER133W, strain GLC7, hits give low values 0.0938 | locus YFL009W, strain cdc4, hits give low values 0.093 | locus YFL029C, strain CAK1, hits give low values 0.089 | locus YFR003C, strain YPI1, hits give low values 0.0861 | locus YFR019W, strain FAB1, hits give low values 0.101 | locus YFR028C, strain CDC14, hits give low values 0.0859 | locus YGR040W, strain KSS1, hits give low values 0.103 | locus YGR052W, strain FMP48, hits give low values 0.111 | locus YGR092W, strain DBF2, hits give low values 0.104 | locus YHR030C, strain SLT2, hits give low values 0.114 | locus YHR079C, strain IRE1, hits give low values 0.112 | locus YHR082C, strain KSP1, hits give low values 0.153 | locus YHR205W, strain SCH9, hits give low values -0.00347 | locus YIL147C, strain SLN1, hits give low values 0.0859 | locus YJL095W, strain BCK1, hits give low values 0.107 | locus YJL128C, strain PBS2, hits give low values 0.097 | locus YJL157C, strain FAR1, hits give low values 0.0897 | locus YJR016C, strain ILV3, hits give low values 0.0894 | locus YJR066W, strain TOR1 (second series), hits give low values 0.0928 | locus YJR066W, strain TOR1, hits give low values 0.133 | locus YKL048C, strain ELM1, hits give low values 0.111 | locus YKL067W, strain YNK1, hits give low values 0.0892 | locus YKL101W, strain HSL1, hits give low values 0.103 | locus YKL193C, strain SDS22, hits give low values 0.0889 | locus YKL203C, strain TOR2, hits give low values 0.097 | locus YLR113W, strain HOG1, hits give low values 0.138 | locus YLR133W, strain CKI1, hits give low values 0.0893 | locus YLR403W, strain SFP1, hits give low values 0.00282 | locus YML070W, strain DAK1, hits give low values 0.109 | locus YMR001C, strain CDC5, hits give low values 0.0891 | locus YMR205C, strain PFK2 (second series), hits give low values 0.0877 | locus YMR277W, strain FCP1, hits give low values 0.0919 | locus YNL006W, strain LST8, hits give low values 0.0825 | locus YNL020C, strain ARK1, hits give low values 0.0971 | locus YNL161W, strain CBK1, hits give low values 0.0976 | locus YNL183C, strain NPR1, hits give low values 0.109 | locus YNL207W, strain RIO2, hits give low values 0.0878 | locus YNL222W, strain SSU72, hits give low values 0.0863 | locus YNL307C, strain MCK1 (second series), hits give low values 0.112 | locus YOL078W, strain AVO1, hits give low values 0.0891 | locus YOL136C, strain PFK27, hits give low values 0.0994 | locus YOR061W, strain CKA2, hits give low values 0.0894 | locus YOR119C, strain RIO1, hits give low values 0.108 | locus YOR231W, strain MKK1, hits give low values 0.111 | locus YOR329C, strain SCD5, hits give low values 0.0866 | locus YPL031C, strain PHO85, hits give low values 0.102 | locus YPL153C, strain RAD53, hits give low values 0.0967 | locus YPL204W, strain HRR25, hits give low values 0.1 | locus YPL209C, strain IPL1, hits give low values 0.0841 | locus YPL256C, strain CLN2, hits give low values 0.167 | locus YPR025C, strain CCL1, hits give low values 0.091 | locus YPR106W, strain ISR1, hits give low values 0.0869 | locus YPR111W, strain DBF20, hits give low values 0.09 | strain NNK1, hits give low values 0.0922 | strain TSCII, hits give low values 0.0892

From PubChem BioAssay AID1159580 (chemical genetic matrix, 2015)
